In the library only some 1.6% were active in any assay of this set; here they are far more common.
Yeast superoxide – yeast age-related superoxide inhibition as caloric restriction mimetic; S. cerevisiae aged cells, superoxide DHE fluorescence; stronger effect = lower value; superoxide response (% of plate mean), % at 10 µM; 330,000 tested, 0.18% active;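 active means superoxide response under a set limit, about three screen SD below normal, cut at about 65% in these data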;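 further: yeast aged for seven days with compound at 30 °C before DHE staining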
NALP3 yeast inh – blocks the NALP3 inflammasome reconstituted in yeast; Yeast reconstituted NLRP3/ASC/caspase-1, beta-gal luminescence, 24 h; inhibition, % at 10 µM; 330,000 tested, 0.39% active;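 active means inhibition of 50% or more; inactive means inhibition below 50%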
Rce1 inh – yeast Ras-converting enzyme inhibition; calls only; yeast membranes, quenched prenylated peptide cleavage fluorescence; 290,000 tested, 0.27% active; Q03530; AID 2563;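 active means fall in fluorescence gain of 50% or more versus controls, with final raw signal at or below 3038400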
Target sequence (Q03530 whole entry, looked up): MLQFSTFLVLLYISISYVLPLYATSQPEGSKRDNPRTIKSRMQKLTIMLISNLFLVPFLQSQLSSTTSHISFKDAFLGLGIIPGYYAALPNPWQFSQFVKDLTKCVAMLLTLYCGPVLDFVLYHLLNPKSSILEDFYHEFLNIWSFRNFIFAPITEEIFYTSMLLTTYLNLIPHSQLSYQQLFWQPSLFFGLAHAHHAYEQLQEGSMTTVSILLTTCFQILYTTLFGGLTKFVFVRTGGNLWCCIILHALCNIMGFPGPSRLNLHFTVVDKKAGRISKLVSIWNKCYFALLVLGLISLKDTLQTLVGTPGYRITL
NALP1 yeast inh – NALP1 inhibition; S. cerevisiae NALP1/ASC/caspase-1 growth, X-gal OD620, 72 h; inhibition, % at 10 µM; 280,000 tested, 0.61% active; AID 2071; in the data active means inhibition mostly above about 24%, no sharp cut-off; inactive means mostly below about 32%
V-ATPase pH – regulators of yeast V-ATPase proton transport; 350,000 tested, 0.37% active; response, % at 10 µM; S. cerevisiae, pHLuorin cytosolic pH fluorescence; in the data active means response mostly above about 7.3%, no sharp cut-off; inactive means mostly below about 5.4%; further: actives read high
PERK inhibitor – blocks human PERK kinase. inhibition, % at 5.6 µM. AID 1416. 220,000 tested, 0.17% active. Q9NZJ5. CHO PERK-DD fusion, SEAP luminescence translation reporter;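 active means inhibition above the mean inhibition of all tested compounds plus 3 SD, set separately per screening campaign, cut at about 2.9% in these data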;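 further: PERK kinase domain activated by AP20187 dimerizer at 100 nM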
Numbers stand for hits; - = inactive; . = no result shown; + = active, no number; ! = not active in a repeat.

SMILES	Yeast superoxide	NALP3 yeast inh	Rce1 inh	NALP1 yeast inh	V-ATPase pH	PERK inhibitor
CC1=CC(C)(C)N(C(=O)CCl)c2cc(C)ccc21	-	-	-	-	-	-
CCO[C@@H]1OC(C(=O)NCc2ccccc2)=C[C@H](C2CCCCC2)[C@H]1CCCO	-	-	-	21	-	-
O=C(CSc1nc2ccccc2s1)Nn1cnnc1	-	-	-	24.2	-	-
Cn1c(=O)c(C(=O)NNC(=O)c2cccc(Cl)c2)c(O)c2ccccc21	-	-	-	-	-	.
Cc1ccc(NC2=C(N3CCOCC3)C(=O)c3ccccc3C2=O)cc1	-	-	-	-	-	3.2
Cc1cccc(NC(=O)CSc2nnc(-c3cc(C)n(-c4ccccc4)c3C)o2)c1C	-	-	-	-	-	-
Cc1c(NC(=O)c2cc3ccccc3o2)cccc1-n1cnnn1	.	.	.	.	-	.
Cc1ccccc1OCC(O)Cn1c(=N)n(CCN2CCOCC2)c2ccccc21 (stereo unspecified)	-	-	-	43!	-	-
CCc1noc(C)c1C(=O)N1CCN(S(=O)(=O)c2ccc(Cl)cc2)CC1	-	-	.	.	-	.
O=C(COc1ccccc1)NC(=S)Nc1cccc2c(O)cccc12	.	.	.	.	-	.
Cc1csc(NC(=O)c2ccc(COc3ccccc3)o2)n1	-	-	-	43.2	-	.
CC(=O)Nc1ccc(S(=O)(=O)N2CCN(Cc3cccs3)CC2)cc1	-	-	-	26	-	-
CC(Oc1ccc(Br)cc1)C(=O)N(Cc1ccccc1)c1c(N)n(Cc2ccccc2)c(=O)[nH]c1=O (stereo unspecified)	.	.	.	.	-	.
COc1ccc(C(=O)C(C)OC(=O)C2CC3CCCC(C2)C3=O)cc1 (stereo unspecified)	.	.	.	.	-	.
CN(C1=C(NC(=O)c2ccccc2)C(=O)c2ccccc2C1=O)C1CCS(=O)(=O)C1 (stereo unspecified)	-	-	.	43	-	-
CCn1c(SCC(=O)N2CCCc3ccccc32)nc2c(c1=O)SC(C)C2 (stereo unspecified)	-	-	.	-	16	-
O=C(CSc1ncnc2ccccc12)c1cccs1	-	-	-	-	-	-
CCOc1ccc(N=Cc2ccc([N+](=O)[O-])cc2)c(O)c1	.	.	.	.	-	.
O=C1NC(Cc2ccc(O)cc2)c2nc3cc(Cl)ccc3c(=O)n2-c2cc3ccccc3cc21 (stereo unspecified)	.	.	.	.	-	.
Cc1csc(=O)n1CCC(=O)OCC(=O)N(CC(C)C)c1c(N)n(Cc2ccccc2)c(=O)[nH]c1=O	-	-	-	-	-	.
O=C(COc1ccccc1)NC1=NCCS1	-	-	.	-	-	-
COCCNC(=O)c1c[nH]n2c(=O)cc(C3CCN(C(=O)OC(C)(C)C)CC3)nc12	-	-	-	-	-	3.8
O=C(NCc1ccco1)Nc1ccc(OC(F)(F)F)cc1	-	-	-	-	-	-
C[C@H](CO)N1C[C@H](C)[C@H](CN(C)C(=O)Nc2ccc3c(c2)OCCO3)OCc2cnnn2CCCC1=O	.	.	.	.	-	.
COc1ccc(-n2c(SCc3ccc([N+](=O)[O-])cc3)nnc2-c2ccc(C)cc2)cc1	-	-	+	-	-	-
SMILES	Yeast superoxide	NALP3 yeast inh	Rce1 inh	NALP1 yeast inh	V-ATPase pH	PERK inhibitor
Cc1ccc(C(=O)N/N=C/C2=Cc3ccccc3OC2C)cc1 (stereo unspecified)	-	-	-	-	-	-
O=C(O)Cn1cnc2c(=S)nc[nH]c21	-	-	-	-	-	3.7
COC(=O)C1CCN(Cc2ccc(OCCCN3CCN(c4ccc([N+](=O)[O-])cc4)CC3)cc2)CC1	-	-	-	26	-	-
COc1c(Cl)cnn(-c2ccc(Cl)c(Cl)c2)c1=O	-	-	-	37	-	-
O=C1Nc2ccccc2/C1=C\C(=O)c1ccccc1	-	-	-	-	-	.
N#CCCn1cc(C(=O)CN2C(=O)NC3(CCc4ccccc43)C2=O)c2ccccc21 (stereo unspecified)	.	.	.	.	-	.
O=c1cn[nH]c2ccc(Br)cc12	.	.	.	.	-	.
CC1(C)SC[C@H](C(=O)Nc2cccc(Cl)c2)N1C=O	-	-	-	37	-	-
Oc1ccc(N=Nc2n[nH]c(-c3ccccc3)n2)cc1	-	-	-	-	-	-
CCCNS(=O)(=O)c1ccc(OCC(=O)N(C)Cc2ccccc2)cc1	59.8	-	-	-	-	-
c1ccc2c(C3OCC4(CCCCC4)CO3)cccc2c1	.	.	.	.	-	.
CC(=O)c1c(O)cc(C)n(-c2ccc(F)cc2)c1=O	-	-	-	29	-	-
COc1ccc(Cl)cc1S(=O)(=O)N1CCN=C1C	-	-	-	-	-	-
COc1ccc(NC(=O)c2cc(-c3cccnc3)nc3ccc(C)cc23)cc1OC	.	.	.	34	-	-
Clc1cccc(CN2CCc3c([nH]c4ccccc34)C2)c1Cl	-	-	+	-	-	.
CN1C(=O)[C@H]2[C@@H](c3ccc(C(F)(F)F)cc3)N[C@]3(CCCN(CC4CCCCC4)C3=O)[C@H]2C1=O	.	.	.	.	-	.
CN(C)c1ccc(C2Nc3cccc4cccc(c34)N2)cc1	-	-	-	39.3	-	.
Nc1[nH]n2c(=O)cc(-c3ccccc3)nc2c1N=Nc1ccc2c(c1)OCO2	-	-	-	42	.	-
CCn1c(=O)c(C(=O)NNC(=O)c2ccccc2Br)c(O)c2ccccc21	-	-	-	-	-	.
Cc1ccc(OCC(=O)NNC(=O)c2ccc(F)c(S(=O)(=O)N3CCOCC3)c2)cc1C	.	.	.	.	-	.
CCOC(=O)COc1ccccc1/C=C\[N+](=O)[O-]	-	.	-	102	-	-
CC1CCCCC12NC(=O)N(CC(=O)N1CCN(S(=O)(=O)c3ccc4c(c3)CCC4)CC1)C2=O (stereo unspecified)	.	-	.	.	25	.
CCCCN(CC)CCCNC(=O)CN1C(=O)CSc2ccc(S(=O)(=O)N3CCOCC3)cc21	-	-	-	-	-	-
c1ccc2c(c1)C1=NCCN1c1ccccc1-2	.	.	.	.	-	.
CSc1ccccc1NC(=O)CN(C)C(=O)CNC(=O)c1ccc(Oc2ccccc2)cc1	.	.	.	.	-	.
SMILES	Yeast superoxide	NALP3 yeast inh	Rce1 inh	NALP1 yeast inh	V-ATPase pH	PERK inhibitor
O=C1CN(S(=O)(=O)c2cc(Br)ccc2Br)CCN1	-	-	.	.	-	.
CCc1nnc(NS(=O)(=O)c2ccc(NC(=O)c3cc(Cl)ccc3Cl)cc2)s1	-	-	-	39	-	-
C[C@@H]1CN([C@H](C)CO)C(=O)CCCn2nncc2CO[C@@H]1CN(C)S(=O)(=O)c1ccc(F)cc1	.	.	.	.	-	.
CCOC(=O)CNC(=O)CNC(=O)Cn1ccc2ccccc2c1=O	-	-	-	40	-	-
CCC1S/C(=C(\C#N)C(=O)NCc2ccco2)N(c2ccc(Br)cc2)C1=O (stereo unspecified)	-	-	-	22	-	-
OC(Cc1cccc(C=NN2CCOCC2)n1)(C(F)(F)F)C(F)(F)F	.	.	.	.	-	.
O=C(NCc1ccc2c(c1)OCO2)c1cc2n(n1)C(C(F)(F)F)CC(c1ccc3c(c1)OCO3)N2 (stereo unspecified)	-	-	.	-	-	-
CC(=O)c1cccc(CN2CCC(n3nccc3NC(=O)CCOc3ccccc3)CC2)c1	-	-	-	31	-	.

Source: PubChem BioAssay (several laboratories)
